ALOX12 inh: inhibitors of human 12S-lipoxygenase ALOX12; purified 12hLO, xylenol orange hydroperoxide absorbance; Potency, µM (titrated, usually from 108 µM), most hits filed as inhibitors; hit rate 1.1% among 580,000; AID 1671190
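Purified human 12hLO at 150 nM in 25 mM Hepes, 0.01% Triton X-100, pH 7.0, preincubated 15 min at room temperature with compound. Reaction started with 40 uM arachidonic acid, 30 min at room temperature. Hydroperoxide measured by Fe-xylenol orange, 573/405 nm absorbance ratio.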
BAZ2B block: blocks human BAZ2B; AID 504333; Q9UIF8; Potency, µM (series often up to 114 µM), hits mostly inhibitors; hit rate 4.4% among 360,000; AlphaScreen BAZ2B-H3K14Ac peptide displacement; further: nearly all actives have a fitted effect of over 60% in size
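BAZ2B (50 nM) with biotin-H3(5-23)K14Ac peptide (50 nM) in PBS pH 7.4, 0.01% Tween-20, preformed 30 min, then compound 30 min at room temperature; top concentration 110uM. AlphaScreen streptavidin donor/nickel chelate acceptor beads (10 ug/mL final), 20 min dark, signal read.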
G9a block: inhibitors of human histone lysine methyltransferase G9a; Q96KQ7; G9a H3K9 monomethylation, AlphaScreen, 2 h; hit rate 8.8% among 350,000; Potency, µM (titrated, usually from 102 µM), actives largely listed as inhibitors; further: nearly all actives have a fitted effect of over 75% in size
Target sequence (Q96KQ7 913-1193 limits assumed): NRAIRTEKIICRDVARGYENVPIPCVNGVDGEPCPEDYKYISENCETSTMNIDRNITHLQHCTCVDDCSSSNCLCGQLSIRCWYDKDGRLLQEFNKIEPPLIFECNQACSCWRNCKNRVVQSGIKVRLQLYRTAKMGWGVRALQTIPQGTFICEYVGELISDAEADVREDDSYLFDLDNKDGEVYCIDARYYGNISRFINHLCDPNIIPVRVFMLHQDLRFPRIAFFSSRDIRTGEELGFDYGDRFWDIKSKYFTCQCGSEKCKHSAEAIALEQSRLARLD
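G9a (20 nM) was preincubated 15 min with compound, then reacted 2 h at room temperature with 500 nM biotin-H3K9 peptide and 20 µM SAM. Monomethyl-H3K9 detected by AlphaScreen using anti-H3K9me1 antibody.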
JMJD2A Tudor: inhibitors of human JMJD2A Tudor domain; hit rate 4.4% among 390,000; O75164; AlphaScreen JMJD2A-Tudor / H3K4me3 peptide binding; Potency, µM (series often up to 114 µM), most hits filed as inhibitors; further: nearly all actives have a fitted effect of over 50% in size
Sfp inh: blocks B. subtilis Sfp PPTase activity. AID 1490. Biochemical Sfp PPTase activity, qHTS. hit rate 3.5% among 310,000. Potency, µM, usual class: inhibitors;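 further: the enzyme is Sfp with the accession as filed and its product quenches rhodamine fluorescence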
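Sfp 15 nM + cpd, 15 min RT; start w/ rhodamine-CoA 5 uM, BHQ-2-YbbR 12.5 uM (final); 50 mM Hepes pH 7.6, 10 mM MgCl2, 0.01% NP-40, 0.01% BSA; read 525/598 nm at 0 and 30 min.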
HP1b binding inh: inhibitors of HP1-beta chromodomain binding to methylated histone tails. Potency, µM (highest dose often 114 µM), hits mostly inhibitors. hit rate 0.56% among 390,000. AID 540317. P83916. AlphaScreen HP1-beta / biotin-H3K9me3 peptide binding; further: nearly all actives have a fitted effect of over 70% in size
Target sequence (P83916 whole entry, looked up): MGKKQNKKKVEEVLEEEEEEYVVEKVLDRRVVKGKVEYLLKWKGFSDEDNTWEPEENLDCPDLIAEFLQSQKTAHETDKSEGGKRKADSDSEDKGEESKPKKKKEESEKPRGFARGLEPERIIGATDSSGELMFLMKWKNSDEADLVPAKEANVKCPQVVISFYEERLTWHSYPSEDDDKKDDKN
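Compound inhibition of the preformed complex between 50 nM HP1-beta and 50 nM biotinylated H3K9me3 peptide was read by AlphaScreen. Buffer was PBS pH 7.4 with 0.01% Tween-20. Incubations ran 30 min at room temperature, with 10 ug/mL donor/acceptor beads.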
Numbers stand for hits; [ ] = remark or other dose. Compounds with a hit are over-represented: about 8.7% of the library has one in this group of screens. The call rests on the fitted dose curve; in most records, active means well fitted curve in the direction sought with a large enough effect; inconclusive means small, poorly fitted or top-dose-only effect, or another doubt; inactive means no such curve, though single readings can be large; an effect the other way counts as inactive or inconclusive.

O=C(O)CCn1cc(/C=C\C(=O)c2ccc(Cl)cc2)c(-c2cccc(Br)c2)n1 was read as ALOX12 inh inconclusive, BAZ2B block inconclusive, G9a block inactive, JMJD2A Tudor inactive, Sfp inh inactive and HP1b binding inh inactive.
`COc1ccc(C2NC3=NCN(Cc4cccnc4)CN3c3nc4ccccc4n32)cc1OC` (stereo unspecified) gave ALOX12 inh inactive.
Screening Cc1ccc(Nc2nnc(SCC3CCCCO3)s2)cc1 (stereo unspecified) returned ALOX12 inh inactive, BAZ2B block inactive, G9a block 40µM, JMJD2A Tudor inactive, Sfp inh inactive and HP1b binding inh inactive.
CCOc1ccc(NC(=O)C2CC(=O)Nc3c(-c4ccc(F)cc4)cnn32)cc1 (stereo unspecified) was read as ALOX12 inh inactive.
`CCn1c(-c2cccnc2)n[nH]c1=S` gave ALOX12 inh inactive, BAZ2B block inconclusive, G9a block inactive[0.501 µM], JMJD2A Tudor 22.4µM, Sfp inh 89.1µM and HP1b binding inh inactive.
`COc1cc(C(=O)NNc2nc3cc4c(cc3s2)OCO4)cc(OC)c1OC` gave ALOX12 inh inconclusive, BAZ2B block inactive, G9a block inconclusive, JMJD2A Tudor inactive, Sfp inh 20µM and HP1b binding inh inactive.
Screening O=C(Nc1ccc2ncccc2c1)c1ccccc1 returned ALOX12 inh inconclusive, BAZ2B block inactive, JMJD2A Tudor 22.4µM, Sfp inh inactive and HP1b binding inh inactive.
For CN(C)c1ccc(NS(=O)(=O)c2cc3c4c(c2)CC(=O)N4CCC3)cc1 the results were ALOX12 inh inactive, BAZ2B block 45µM, JMJD2A Tudor inconclusive, Sfp inh inactive and HP1b binding inh inconclusive.
For O=C(Nc1ccc(Cl)c(S(=O)(=O)N2CCCC2)c1)c1nn(CCO)c(=O)c2ccccc12 the results were ALOX12 inh inactive, BAZ2B block inactive, G9a block 50.1µM, JMJD2A Tudor inactive and HP1b binding inh inactive.
Screening CCN1CCN(c2ccc(S(=O)(=O)N(CC)CC)cc2NC(=O)CCC2CCCC2)CC1 returned ALOX12 inh inactive.
`O=C(O)C/C(=C/c1cccc(Br)c1)c1nc2ccccc2s1` gave ALOX12 inh 28.2µM.
For C#CCSc1nnc(CNS(=O)(=O)c2ccc(Br)cc2)n1C the results were ALOX12 inh inactive, BAZ2B block inactive, G9a block inactive, JMJD2A Tudor inactive, Sfp inh inactive and HP1b binding inh inactive.
Screening O=C(O)c1cc2n(n1)CCN(Cc1ccccc1Cl)C2=O returned ALOX12 inh inactive, BAZ2B block inconclusive, G9a block 50µM, JMJD2A Tudor inactive[11.4 µM], Sfp inh inactive and HP1b binding inh inactive.
Cn1c(=O)n(-c2cccc(Cl)c2)c(=O)n1C was read as ALOX12 inh inactive, BAZ2B block inactive, G9a block inactive, JMJD2A Tudor inactive, Sfp inh inactive and HP1b binding inh inactive.
C=CCOc1ccc(CNn2cn[nH]c2=S)cc1 was read as ALOX12 inh inconclusive, BAZ2B block inactive, G9a block 20µM, JMJD2A Tudor 32µM, Sfp inh inactive and HP1b binding inh inactive.
CCn1c(O)c(N=NC(=O)CNc2ccc(C)cc2)c2ccccc21 was read as ALOX12 inh inactive, BAZ2B block 31.6µM, G9a block inconclusive, JMJD2A Tudor 56.2µM, Sfp inh inactive and HP1b binding inh inconclusive.
`CN(C)c1cc(CNC(=O)/C=C/c2ccc(F)cc2)ccn1` gave ALOX12 inh inactive.
`CSc1nc2c([nH]1)c(=S)n(C)c(=O)n2C` gave ALOX12 inh inactive, JMJD2A Tudor inactive and HP1b binding inh inactive.
Screening Cc1c(O)ccc2c(COC(=O)Cc3n[nH]c(=O)c4ccccc34)cc(=O)oc12 returned ALOX12 inh inactive.
`COc1cccc(C(=O)Nc2nc(-c3ccncc3)cs2)c1` gave ALOX12 inh inactive, G9a block 32µM, JMJD2A Tudor inactive, Sfp inh inconclusive and HP1b binding inh inactive.
Screening CCOc1cc(N2CCOCC2)c(OCC)cc1NC(=O)[C@H](C)N1C(=O)C2CC=CCC2C1=O (stereo partly specified) returned ALOX12 inh inactive, BAZ2B block inactive, G9a block inactive, JMJD2A Tudor inactive, Sfp inh inactive and HP1b binding inh inactive.
`O=C1Nc2ccccc2/C1=C/c1ccccc1Cl` gave ALOX12 inh inactive, BAZ2B block inactive, G9a block inactive, JMJD2A Tudor inactive, Sfp inh inactive and HP1b binding inh inactive.
`C=CCNc1nc(C(=O)OCC(=O)c2ccccc2)cs1` gave ALOX12 inh inactive, BAZ2B block inconclusive, JMJD2A Tudor inactive, Sfp inh inactive and HP1b binding inh inactive.
For O=C(CSc1nnc2scc(-c3ccccc3)n12)N1CCN(Cc2ccccc2)CC1 the results were ALOX12 inh inactive, BAZ2B block inactive, G9a block inconclusive, JMJD2A Tudor inactive, Sfp inh inactive and HP1b binding inh inactive.
For Nc1c(C(=O)NC2CCCC2)sc2nc(-c3cccs3)ccc12 the results were ALOX12 inh inactive, BAZ2B block inactive, G9a block inactive[2.33 µM], JMJD2A Tudor inactive, Sfp inh 44.7µM and HP1b binding inh inactive.
CCc1nc(NCC(C)C)c(C#N)c2c1CCCC2 was read as ALOX12 inh inactive.
Screening COc1ccc(C2=Nc3ccccc3N(C(=O)c3ccc4c(c3)OCO4)C2C(=O)NCc2ccccc2)cc1 (stereo unspecified) returned ALOX12 inh inactive.
COc1ccc(/C(O)=C2\C(=O)C(=O)N(CCN(C)C)C2c2cccc(OC)c2OC)cc1 (stereo unspecified) was read as ALOX12 inh inactive, BAZ2B block inactive, G9a block 11.2µM, JMJD2A Tudor inactive, Sfp inh inactive and HP1b binding inh inactive.
For S=c1[nH]nc(-c2ccncc2)n1/N=C/c1cccc2ccccc12 the results were ALOX12 inh inactive, BAZ2B block inactive, G9a block 1.1µM and Sfp inh inactive.
Screening O=[N+]([O-])C(=C1NCCN1)C(Cl)=C(Cl)Cl returned ALOX12 inh inactive, BAZ2B block inactive, G9a block 56µM, JMJD2A Tudor inactive, Sfp inh inactive and HP1b binding inh inactive.

High-throughput results from PubChem BioAssay.
